# Source: PubChem BioAssay (NCATS)
# “And” between values parts separate entries of the source, which are not always exact repeats. Identical values can stand only once. Records with an inconclusive call do not appear. Where a call stands in place of a potency, no number is given. Some compounds were tested as several samples or in several runs, with calls that do not always agree. Unmarked numbers belong to inactive results. The source made the active and inactive calls. Calls come from the whole dose curve; as a rule, active = well fitted inhibition curve with a large enough effect; inconclusive = small, poorly fitted or top-dose-only effect; inactive = flat fitted curve, though single readings scatter.
# What was measured:
# CRL-7250 = normal cell line; assay: Cytotoxic Profiling of Annotated Libraries Using Quantitative High-Throughput Screening (AID 1296008); settings: Five cell lines viability, CellTiter-Glo ATP luminescence, 48-72 h; max response: hits give low values; note: potency is the fitted concentration of half-maximal effect
# In short: (§1)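 Compounds were pin-transferred onto cells and incubated 48 or 72 hr at 37 degree Celsius, 95% humidity. CellTiter-Glo was added, plates sat 10 min at room temperature, then ATP-coupled luminescence was imaged as the viability read-out.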
# HaCat [1] = assay: as above; settings: Five cell lines viability, CellTiter-Glo ATP luminescence, 48-72 h; max response: hits give low values
# In short: as §1
# KB-3-1 = assay: as above; settings: Five cell lines viability, CellTiter-Glo ATP luminescence, 48-72 h; max response: hits give low values
# In short: as §1
# NIH3T3 = assay: as above; settings: Five cell lines viability, CellTiter-Glo ATP luminescence, 48-72 h; max response: hits give low values
# In short: as §1
# HACAT [2] = assay: qHTS assay to identify novel small-molecules to repurpose for Merkel cell carcinoma treatment (AID 1296009); settings: MCC and control cell lines, CellTiter-Glo viability, 72 h; at 44.8 µM (top of the series) unless noted
# In short: (§2)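 Luminescence from CellTiter-Glo, read 10 min after addition at room temperature, reported viability following a 72 hr, 37 degree celsius treatment with NPC or MIPE compounds in titration; values normalized to plate controls.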
# MCC-13 = assay: as above; settings: MCC and control cell lines, CellTiter-Glo viability, 72 h; series mostly up to 46 µM
# In short: as §2
# Note: nearly all actives have a fitted effect of over 60% in size.
smiles,measurement,setting,value
COC1CCC(C(=O)c2ccc3nc4c(cc3c2)CCCO4)CC1 (stereo not drawn),outcome,CRL-7250,inactive
same,outcome,HaCat [1],inactive
same,max response,KB-3-1,-15.4%
same,max response,NIH3T3,-7.67%
same,outcome,HACAT [2],inactive
same,Potency,MCC-13,inactive
C=C[C@@H]1CN2CCC1C[C@@H]2C(O)c1ccnc2ccc(OC)cc12 (stereo partly drawn),outcome,CRL-7250,inactive
same,outcome,HaCat [1],inactive
same,max response,KB-3-1,7.83%
same,max response,NIH3T3,0.497%
same,outcome,HACAT [2],inactive
same,Potency,MCC-13,inactive
Cc1ccc(C2=Nc3ccc(Cl)cc3OC2)cc1,outcome,CRL-7250,inactive
same,outcome,HaCat [1],inactive
same,max response,KB-3-1,5.39%
same,max response,NIH3T3,-2.62%
same,outcome,HACAT [2],inactive
same,Potency,MCC-13,inactive
CCCCC[C@H](O)C=C[C@H]1[C@H](O)CC(=O)[C@H]1CC=CCCCC(=O)O,max response,CRL-7250,2.95%
same,outcome,HaCat [1],inactive
same,outcome,KB-3-1,inactive
same,max response,NIH3T3,-18.8%
same,outcome,HACAT [2],inactive
same,Potency,MCC-13,inactive
CCOC(=O)c1c(CSc2ccccc2)n(C)c2cc(Br)c(O)c(CN(C)C)c12,outcome,CRL-7250,inactive
same,outcome,HaCat [1],inactive
same,max response,KB-3-1,-17.1%
same,max response,NIH3T3,-4.48%
same,outcome,HACAT [2],inactive
same,Potency,MCC-13,inactive
CO[C@@H]1C(N(C)C(=O)c2ccccc2)C[C@H]2O[C@]1(C)n1c3ccccc3c3c4c(c5c6ccccc6n2c5c31)C(=O)NC4=O (stereo partly drawn),Potency,CRL-7250,6.62 µM (active)
same,Potency,HaCat [1],9.35 µM (active)
same,Potency,KB-3-1,10.5 µM (active)
CCN1CCC(n2cc(CNc3cc(Cl)c4ncc(C#N)c(Nc5ccc(F)c(Cl)c5)c4c3)nn2)CC1,max response,CRL-7250,-1.92% and -4.77%
same,max response,HaCat [1],-29.2% and -4.6%
same,Potency,KB-3-1,18.4 µM (active)
same,max response,NIH3T3,2.53%
same,outcome,NIH3T3,inactive
same,Potency,MCC-13,inactive
CN(C)CCOc1ccc(-c2nc(-c3ccc4c(c3)CCC4=NO)c(-c3ccncc3)[nH]2)cc1,outcome,CRL-7250,inactive
same,outcome,HaCat [1],inactive
same,max response,KB-3-1,2.27%
same,max response,NIH3T3,1.65%
same,outcome,HACAT [2],inactive
same,Potency,MCC-13,inactive
CN(C)CCOc1cc(-c2cn[nH]c2)ccc1NC(=O)C1COc2ccccc2O1 (stereo not drawn),outcome,CRL-7250,inactive
same,outcome,HaCat [1],inactive
same,max response,KB-3-1,-7.59% and -3.43%
same,max response,NIH3T3,-6.62%
same,outcome,HACAT [2],inactive
CCCCCCOC(=O)N=C(N)c1ccc(NCc2nc3cc(C(=O)N(CCC(=O)OCC)c4ccccn4)ccc3n2C)cc1,max response,CRL-7250,-14.3%
same,outcome,HaCat [1],inactive
same,max response,KB-3-1,5.67%
same,max response,NIH3T3,3.96%
same,outcome,HACAT [2],inactive
same,Potency,MCC-13,inactive
C[C@@H](NC(=O)c1ncnc(N)c1Cl)c1ncc(C(=O)Nc2cc(C(F)(F)F)c(Cl)cn2)s1,max response,CRL-7250,-9.83%
same,outcome,HaCat [1],inactive
same,outcome,KB-3-1,inactive
same,max response,NIH3T3,-5.83% and 1.58%
same,outcome,HACAT [2],inactive
same,Potency,MCC-13,inactive
C[C@@H]1CCO[C@H]2Cn3cc(C(=O)NCc4ccc(F)cc4F)c(=O)c(O)c3C(=O)N12,outcome,CRL-7250,inactive
same,outcome,HaCat [1],inactive
same,max response,KB-3-1,-10.6% and -26.2%
same,Potency,NIH3T3,20.6 µM (active)
same,max response,NIH3T3,-1.73%
same,outcome,HACAT [2],inactive
same,Potency,MCC-13,inactive
CCn1c(-c2nonc2N)nc2cncc(CNC3CCNCC3)c21,Potency,CRL-7250,7.31 µM (active)
same,max response,HaCat [1],-17.9%
same,outcome,HaCat [1],inactive
same,max response,KB-3-1,3.41% and -9.32%
same,outcome,HACAT [2],inactive
same,Potency,MCC-13,inactive
O=[N+]([O-])c1ccc(Nc2ccccc2-c2ccccc2)c2nonc12,max response,CRL-7250,-7.85%
same,outcome,HaCat [1],inactive
same,max response,KB-3-1,-18.3%
same,max response,NIH3T3,-25.2%
same,outcome,HACAT [2],inactive
same,Potency,MCC-13,inactive
CCOC(=O)N1CCN([N+]([O-])=NOc2cc(ON=[N+]([O-])N3CCN(C(=O)OCC)CC3)c([N+](=O)[O-])cc2[N+](=O)[O-])CC1,outcome,CRL-7250,inactive
same,outcome,HaCat [1],inactive
same,outcome,KB-3-1,inactive
same,outcome,NIH3T3,inactive
same,outcome,HACAT [2],inactive
CC(C)Oc1cc(Nc2nc(N[C@@H](C)c3ccc(F)cn3)ncc2Cl)[nH]n1,Potency,CRL-7250,2.64 µM (active)
same,max response,HaCat [1],-29.2%
same,Potency,KB-3-1,10.5 µM (active)
same,Potency,NIH3T3,5.26 µM (active)
CC(=O)NCCC(=O)N[C@@H](CCC(N)=O)C(=O)N[C@@H](CO)C(=O)N[C@@H](CCC(N)=O)C(=O)N[C@@H](CCC(N)=O)C(=O)N[C@H](C(=O)N[C@@H](Cc1ccccc1)C(=O)N[C@]1(C)CCCCCCC=CCCC[C@@](C)(C(=O)N[C@@H](CCC(N)=O)C(=O)N[C@@H](CC(N)=O)C(N)=O)NC(=O)[C@H](CC(C)C)NC(=O)[C@H](CC(C)C)NC(=O)[C@@H](CCCNC(=N)N)NC(=O)[C@H](Cc2c[nH]c3ccccc23)NC(=O)[C@H](CC(C)C)NC(=O)[C@H](CC(N)=O)NC1=O)[C@H](C)O,max response,CRL-7250,1.13%
same,outcome,HaCat [1],inactive
same,outcome,KB-3-1,inactive
same,max response,NIH3T3,0.272%
same,outcome,HACAT [2],inactive
same,Potency,MCC-13,inactive
CN(C)CCN(Cc1ccc(Cl)cc1)c1ccccn1,max response,CRL-7250,4.38%
same,outcome,HaCat [1],inactive
same,max response,KB-3-1,-16.5% and 0.769%
same,max response,NIH3T3,-1.04%
same,outcome,HACAT [2],inactive
same,Potency,MCC-13,inactive
Cc1ccc(S(=O)(=O)OCC(=O)Nc2ccc(C(=O)O)c(O)c2)cc1,max response,CRL-7250,-2.75%
same,outcome,HaCat [1],inactive
same,outcome,KB-3-1,inactive
same,max response,NIH3T3,-0.735%
same,outcome,HACAT [2],inactive
same,Potency,MCC-13,inactive
